Activity calls are given as the source filed them.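 The calls were made as follows, unless noted: active = compounds whose cell count with miR-34 switched on is under 0.7 times the count with it off; inactive = the rest.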
Legend:
[1] = viability loss with induced miR-34 in A549 – imaging, A549 dox-inducible miR-34, nuclei and caspase counts, primary screen (AID 1347080); conditions: A549 miR-34 inducible, Hoechst nuclei count, 48 h
[2] = MELAS cybrid and Rieske KO viability enhancers – cell-based, MELAS cybrids, Rieske KO mouse fibroblasts, CellTiter-Glo, primary screen (AID 1508586;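 active = mean z-score across replicates of 1.96 or higher in either the MELAS or the Rieske mutant cell line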;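 also: z relative to plate mean and SD of compound and empty wells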); conditions: low glucose
[3] = stronger effect = lower value, cell number ratio, induced over uninduced
[4] = measured here: relative caspase fold change +Dox/-Dox
[5] = measured here: total cells with miR-34 induction, stronger effect = lower value
[6] = measured here: total cells without miR-34 induction
[7] = MELAS cybrid survival, CellTiter-Glo 48 h, stronger effect = higher value
[8] = Rieske KO mouse fibroblast survival, CellTiter-Glo 72 h
Also: test concentration not given here.

Compound | fold change [1, 3] | fold change [1, 4] | cell count [1, 5] | cell count [1, 6] | z-score [2, 7] | z-score [2, 8]
CCOC(=O)C(CCc1ccccc1)NC(C)C(=O)N1Cc2cc(OC)c(OC)cc2CC1C(=O)O (stereo not given) | 0.97 (inactive) | 0.414 | 7830 | 8070 | -0.293 (inactive) | -0.111
CC[C@]1(O)C[C@@H]2CN(CCc3c([nH]c4ccccc34)[C@@](C(=O)OC)(c3cc4c(cc3OC)N(C=O)[C@@H]3[C@@]45CCN4CC=C[C@@](CC)(C(OC(C)=O)[C@]3(O)C(=O)OC)[C@H]45)C2)C1 (stereo not given in full) | 1.22 (inactive) | 0.801 | 1340 | 1100 | 0.317 (inactive) | -1.38
CC(CCC(=O)O)C1CC[C@H]2[C@@H]3CC[C@@H]4CC(O)CC[C@]4(C)[C@H]3CC[C@]12C (stereo not given in full) | 0.884 (inactive) | 1.13 | 7640 | 8650 | -0.0806 (inactive) | -0.272
Cc1[nH]c(C=C2C(=O)Nc3ccc(S(=O)(=O)Cc4c(Cl)cccc4Cl)cc32)c(C)c1C(=O)N1CCCC1CN1CCCC1 (stereo not given) | 0.833 (inactive) | 1.46 | 4270 | 5130 | -0.699 (inactive) | 0.101
COC(=O)[C@]12CCC(C)(C)C[C@@H]1[C@@H]1C(=O)C=C3[C@]4(C)C=C(C#N)C(=O)C(C)(C)[C@@H]4CC[C@@]3(C)[C@]1(C)CC2 | 0.818 (inactive) | 0.469 | 308 | 376 | -0.649 (inactive) | -3.82
CC(C)(C)NS(=O)(=O)c1cncc(-c2cc(F)c3nc(N)nn3c2)c1 | 0.874 (inactive) | 1.55 | 8160 | 9340 | -0.353 (inactive) | -0.161
CC(C)Oc1ccc(-c2cnc3c(-c4ccnc5ccccc45)cnn3c2)cc1 | 0.806 (inactive) | 0.45 | 5470 | 6780 | -0.164 (inactive) | 0.555
CC1(C)O[C@@H]2C[C@H]3[C@@H]4C[C@@H](F)C5=CC(=O)C=C[C@]5(C)[C@]4(F)C(O)C[C@]3(C)[C@@]2(C(=O)CO)O1 (stereo not given in full) | 0.861 (inactive) | 0.94 | 5980 | 6950 | -0.367 (inactive) | -0.28
O=C(NC1CCN(CCCCC2(C(=O)NCC(F)(F)F)c3ccccc3-c3ccccc32)CC1)c1ccccc1-c1ccc(C(F)(F)F)cc1 | 1.05 (inactive) | 0.667 | 3960 | 3780 | -0.492 (inactive) | -0.827
CC1COC2=C1C(=O)C(=O)c1c2ccc2c1CCCC2(C)C (stereo not given) | 1.09 (inactive) | 0.507 | 2070 | 1890 | -0.382 (inactive) | -0.5
CC(=O)O[C@]12COC1CC(O)[C@]1(C)C(=O)C(O)C3=C(C)C(OC(=O)C(O)C(NC(=O)OC(C)(C)C)c4ccccc4)C[C@](O)(C(OC(=O)c4ccccc4)C21)C3(C)C (stereo not given in full) | 1.04 (inactive) | 0.7 | 2320 | 2220 | 6.54 (active) | -0.0789
CC(O)[C@@H]1C(=O)N2C(C(=O)O)=C(SC3CNC(CNS(N)(=O)=O)C3)C(C)[C@@H]12 (stereo not given in full) | 0.983 (inactive) | 0.831 | 7900 | 8030 | -0.367 (inactive) | -0.0647
COC1O[C@H]2O[C@@]3(C)CC[C@H]4[C@@H](C)CC[C@@H]([C@H]1C)[C@@]24OO3 (stereo not given in full) | 0.86 (inactive) | 1.37 | 7410 | 8620 | -0.241 (inactive) | 0.578
CCOC1OC(=O)CC1NC(=O)C1CCCN1C(=O)C(NC(=O)c1ccc(N)c(Cl)c1)C(C)(C)C (stereo not given) | 0.983 (inactive) | 0.559 | 8140 | 8280 | -0.153 (inactive) | 0.0351
CC1COCCN1c1cc(C2(S(C)(=O)=O)CC2)nc(-c2cccc3[nH]ccc23)n1 (stereo not given) | 0.703 (inactive) | 2.27 | 1950 | 2770 | 2.53 (active) | -0.319
CCc1cnn2c(NCc3ccc[n+]([O-])c3)cc(N3CCCCC3CCO)nc12 (stereo not given) | 1.13 (inactive) | 0.956 | 1750 | 1550 | 1.14 (inactive) | -3.25
CCOc1ccc2ccccc2c1C(=O)NC1C(=O)N2C(C(=O)O)C(C)(C)S[C@H]12 (stereo not given in full) | 1.19 (inactive) | 0.989 | 8800 | 7400 | -0.279 (inactive) | -0.179
CC1C[C@@H]2[C@@H](C(O)C[C@@]3(C)[C@H]2CC[C@@]3(O)C(=O)CO)[C@@]2(C)C=CC(=O)C=C12 (stereo not given in full) | 0.787 (inactive) | 1.42 | 5500 | 6980 | -0.489 (inactive) | -0.516
NC(=O)Nc1cc(-c2cccc(F)c2)sc1C(=O)NC1CCCNC1 (stereo not given) | 1.01 (inactive) | 0.785 | 866 | 858 | -0.543 (inactive) | -2.7
COc1ccc(CNCc2cccc3ccccc23)cc1 | 0.918 (inactive) | 0.638 | 8220 | 8960 | -0.404 (inactive) | -0.0397

Source: PubChem BioAssay
